Measurements: the supplement of paper PMC9135407
Several values for one entry are separate records, joined by “and”; a condition that tells them apart may be missing. Identical values can stand only once. Counter-ions that a name gives are not always drawn. Screen size: about 5,800 compounds; about 620 (11%) showed activity. Only a selection was taken, and actives are over-represented in it overall. A number with no mark means an inactive call.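 How the source made its calls: active = score above a cut-off or among the top three wells of a plate; in these data no inactive exceeds 0.85.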

Tested on: primary human hepatic stellate cells (donor 1)
Assay: scaled lipid accumulation score (0 = DMSO-like, 1 = nortriptyline-like); higher = stronger HSC inactivation (lipid re-accumulation), active = hit call of the paper
Details: 48 h
[1] = library stock concentration: 1 mM
[2] = library stock concentration: 10 mM
[3] = library stock concentration: 3.33 mM
[4] = library stock concentration: 80 uM
[5] = library stock concentration: 400 uM
[6] = library stock concentration: 2 mM

## CCC(O)/C=C/C=O (configuration not stated) [4-hydroxy Hexenal]
[1]
  scaled lipid accumulation score: ≤ 0

## CCCCC[C@H](O)/C=C/[C@H]1[C@H](O)CC(=O)[C@@H]1CCCCCCC(=O)NCCO [Prostaglandin E1 Ethanolamide]
[1]
  scaled lipid accumulation score: ≤ 0

## O=c1cc(-c2ccc(O)cc2)oc2cc(O[C@@H]3O[C@H](CO)[C@@H](O)[C@H](O)[C@H]3O)cc(O)c12 [Cosmosiin]
[2]
  scaled lipid accumulation score: 0.333

## CC(C)=CCC/C(C)=C\CO [Nerol]
[2]
  scaled lipid accumulation score: ≤ 0

## CC(C)=CCC/C(C)=C/CC/C(C)=C/CC[C@]1(C)CCc2cc(O)c(C)c(C)c2O1 [.gamma.-Tocotrienol]
[1]
  scaled lipid accumulation score: ≤ 0

## NC12CC3CC(CC(C3)C1)C2 [Amantadine HCl]
[3]
  scaled lipid accumulation score: ≤ 0
[2]
  scaled lipid accumulation score: 0.042

## CC12CC3CC(C)(C1)CC(N)(C3)C2 [Memantine HCl]
[3]
  scaled lipid accumulation score: 0.012
[2]
  scaled lipid accumulation score: 0.415

## CC12CC3CC(C)(C1)CC(N)(C3)C2
[2]
  scaled lipid accumulation score: 0.869 (active)

## CC12CC3CC(C)(C1)CC(N)(C3)C2 [Memantine Hydrochloride]
  scaled lipid accumulation score: 0.399

## NC12CC3CC(CC(C3)C1)C2 [Adamantamine fumarate]
  scaled lipid accumulation score: 0.029

## CC12CC3CC(C)(C1)CC(N)(C3)C2 [Memantine hydrochloride]
Library stock concentration: 9.3 mM
  scaled lipid accumulation score: 0.689
[2]
  scaled lipid accumulation score: 0.344 and 0.653 and 0.597

## NC12CC3CC(CC(C3)C1)C2 [Amantadine hydrochloride]
[2]
  scaled lipid accumulation score: 0.29 and 0.659
Library stock concentration: 10.7 mM
  scaled lipid accumulation score: 0.031

## NC12CC3CC(CC(C3)C1)C2 [Symmetrel]
[2]
  scaled lipid accumulation score: 0.158

## CC12CC3CC(C)(C1)CC(N)(C3)C2.Cl [Memantine hydrochloride]
[2]
  scaled lipid accumulation score: 1.05 (active)

## COC(=O)CCCCCCC1C(O)CC(O)C1CCC(O)C#Cc1ccccc1F (configuration not stated)
[1]
  scaled lipid accumulation score: ≤ 0

## NC(=S)NCCC[C@H](N)C(=O)O [L-Thiocitrulline (hydrochloride)]
[1]
  scaled lipid accumulation score: 0.048

## NC(=S)NCCC[C@H](N)C(=O)O [Thiocitrulline [L-Thiocitrulline]]
Library stock concentration: 26.1 mM
  scaled lipid accumulation score: 0.069

## Cc1cccc(CC(=O)N2CCc3c2ccc(-c2cn(C)c4ncnc(N)c24)c3F)n1
[3]
  scaled lipid accumulation score: ≤ 0
[2]
  scaled lipid accumulation score: ≤ -0.001

## CCN(CC)CCNC(=O)c1ccc(NS(C)(=O)=O)cc1 [Sematilide monohydrochloride monohydrate]
[2]
  scaled lipid accumulation score: ≤ -0.07

## COc1cc(C(=O)NCc2ccc(OCCN(C)C)cc2)cc(OC)c1OC [Trimethobenzamide hydrochloride]
  scaled lipid accumulation score: ≤ 0
Library stock concentration: 4.7 mM
  scaled lipid accumulation score: 0.028
[2]
  scaled lipid accumulation score: ≤ 0

## CCC(CC)CNc1cc(C(=O)NCCN(C)C)cc(S(=O)(=O)Nc2ccc(OC)cc2)c1
[2]
  scaled lipid accumulation score: 0.996 (active)

## O=c1[nH][nH]c2nnc(-c3c(-c4ccccc4)nn4ccccc34)cc12 [ERK Inhibitor II, Negative Control]
[3]
  scaled lipid accumulation score: ≤ 0

## C=CC[N+]1([C@H]2C[C@H]3[C@@H]4CC[C@H]5C[C@H](O)[C@@H](N6CCOCC6)C[C@]5(C)[C@H]4CC[C@]3(C)[C@H]2OC(C)=O)CCCC1 [Rocuronium Bromide]
[3]
  scaled lipid accumulation score: ≤ 0
[2]
  scaled lipid accumulation score: ≤ 0

## COc1ccc(C2(O)OC(=O)C(c3ccc4c(c3)OCO4)=C2Cc2cc(OC)c(OC)c(OC)c2)cc1 (configuration not stated)
[2]
  scaled lipid accumulation score: 0.037

## CCCCCCCCCCCC(=O)CC(=O)N[C@H]1CCOC1=O [N-3-oxo-tetradecanoyl-L-Homoserine lactone]
[1]
  scaled lipid accumulation score: ≤ 0

## CC/C=C\C/C=C\C/C=C\CCCCCCCCCCCC(=O)O [Docosatrienoic acid (22:3 n-3)]
[1]
  scaled lipid accumulation score: ≤ -0.021

## COc1cccc2c1[C@@H]1CN(CCCCn3c(=O)[nH]c4c(sc5ncc(-c6ccccc6)nc54)c3=O)C[C@@H]1CO2.Cl [Fiduxosin hydrochloride]
[2]
  scaled lipid accumulation score: 0.863 (active)

## COc1ccc(/C=C/c2ccccc2F)cc1
[1]
  scaled lipid accumulation score: 0.063

## C/N=C(/NC#N)NCCSCc1csc(NC(=N)N)n1 [Tiotidine]
Library stock concentration: 6.4 mM
  scaled lipid accumulation score: ≤ -0.006
[2]
  scaled lipid accumulation score: 0.044

## COc1cc2nc(N3CCCN(C)CC3)nc(NC3CCN(Cc4ccccc4)CC3)c2cc1OC.Cl.Cl.Cl.O
[1]
  scaled lipid accumulation score: 0.804 (active)

## COc1cc2nc(N3CCCN(C)CC3)nc(NC3CCN(Cc4ccccc4)CC3)c2cc1OC
[4]
  scaled lipid accumulation score: ≤ 0
[5]
  scaled lipid accumulation score: ≤ 0
[6]
  scaled lipid accumulation score: 0.569
[3]
  scaled lipid accumulation score: 0.42
[2]
  scaled lipid accumulation score: 0.096 and 0.353 and 0.204

## COc1cc2c(NC3CCN(C(C)C)CC3)nc(C3CCCCC3)nc2cc1OCCCN1CCCC1
[4]
  scaled lipid accumulation score: ≤ 0
[5]
  scaled lipid accumulation score: ≤ 0
[6]
  scaled lipid accumulation score: 0.354
[2]
  scaled lipid accumulation score: 0.14

## Nc1nccc(-c2c(-c3ccc(F)cc3)ncn2C2CCNCC2)n1
[3]
  scaled lipid accumulation score: ≤ 0

## O=S1(=O)c2cccc3cccc(c23)N1CCCN1CCN(c2ccc(F)cc2)CC1 [Fananserin]
[2]
  scaled lipid accumulation score: 0.048

## N=C(N)SCCc1ccc(CCSC(=N)N)cc1 [1,4-PBIT (dihydrobromide)]
[1]
  scaled lipid accumulation score: 0.049

## N=C(N)SCCc1cccc(CCSC(=N)N)c1 [1,3-PBIT (dihydrobromide)]
[1]
  scaled lipid accumulation score: ≤ 0

## CS(=O)(=O)O.N=C(N)SCCc1ccc(OCc2ccc([N+](=O)[O-])cc2)cc1 [KB-R7943 mesylate]
[2]
  scaled lipid accumulation score: 0.99 (active)

## C=CCNC(N)=S
[2]
  scaled lipid accumulation score: ≤ 0

## C=CCNC(N)=S [Allylthiourea]
[3]
  scaled lipid accumulation score: ≤ 0
[2]
  scaled lipid accumulation score: ≤ -0.001

## CCCCCCCCCCCCCCNC(=O)C1CCCCC1 [N-Cyclohexanecarbonyltetradecylamine]
[1]
  scaled lipid accumulation score: 0.008

## CC(C)c1noc(N2CCC(COc3ccc(-c4ccc(S(C)(=O)=O)cc4)nc3)CC2)n1
[3]
  scaled lipid accumulation score: 0.019
[2]
  scaled lipid accumulation score: 0.16

## Oc1cc(O)c(Cl)cn1 [Gimeracil]
[3]
  scaled lipid accumulation score: 0.014
[2]
  scaled lipid accumulation score: 0.04

## CCCSc1ccc2[nH]c(NC(=O)OC)nc2c1 [Albendazole]
  scaled lipid accumulation score: 0.176
[3]
  scaled lipid accumulation score: ≤ 0
Library stock concentration: 7.5 mM
  scaled lipid accumulation score: 0.449 and ≤ 0
[2]
  scaled lipid accumulation score: ≤ -0.027 and 0.562

## COC(=O)Nc1nc2ccc(SC(C)C)cc2[nH]1 [Methiazole]
  scaled lipid accumulation score: ≤ 0

## CCCSc1ccc2nc(NC(=O)OC)[nH]c2c1 [Albendazole]
[2]
  scaled lipid accumulation score: 0.892 (active)
